The results in this text go back to PubChem BioAssay (NCATS).

Results with a measured potency or affinity are listed apart. Values without a mark were called inactive. The rule behind the calls is not given here.
Note: 0% is about no effect.

The conditions of the experiment: Ebola virus entry assay, green fluorescence channel.
Turning to `C[N+]1(C)CCC(=C(c2ccccc2)c2ccccc2)CC1`, the efficacy is -9.5%.

Regarding `O=C(O)C(Cc1cc(I)c(O)c(I)c1)c1ccccc1` (stereo not given), the efficacy was -25.4%.

With `CC(C)(C)c1ccc(C(=O)CCCCl)cc1`, the efficacy was -23.2%.

In the case of `O=c1[nH]c(=O)c2[nH]c(=O)[nH]c2[nH]1`, the efficacy is 22%.

On to `O=C(O)C(=O)Nc1cccc(-c2nn[nH]n2)c1`, for which the efficacy is 14.4%.

As for `COC(=O)C1=C(C)NC(C)=C(C(=O)OC)C1c1ccccc1[N+](=O)[O-]`, the efficacy is 16.8%.

As to `C[C@]12C=CC(=O)C=C1CC[C@H]1[C@@H]3C[C@@H](O)[C@](O)(C(=O)CO)[C@@]3(C)C[C@H](O)[C@@]12F`, the efficacy was 17%.

On to `CCC(=O)Oc1ccc2c(c1)CC[C@@H]1[C@@H]2CC[C@@]2(C)[C@H]1C[C@@H](OC(=O)CC)[C@@H]2OC(=O)CC`, for which the efficacy was -23.4%.

Take `CN1[C@@H]2CC[C@H]1CC(NC(=O)n1c(=O)[nH]c3ccccc31)C2` (stereo not given in full): the efficacy is -15.6%.

Turning to `CN1CCCN=C1/C=C/c1cccs1`, the efficacy is -15%.

For the molecule `NC(CSCC(=O)O)C(=O)O` (stereo not given), the efficacy is -16%.

For `CCOC(=O)c1ccc(C#Cc2ccc3c(c2)C(C)(C)CCS3)nc1`, the efficacy was 24%.

With `CC(=O)N[C@H]1[C@H]([C@H](O)[C@H](O)CO)OC(C(=O)O)=C[C@@H]1N=C(N)N`, the efficacy is -18.6%.

On to `O=C(Nc1ccc(C(=O)O)c(O)c1)c1ccccc1`, for which the efficacy is -10.4%.

Turning to `Nc1c(NC/C=C\COc2cc(CN3CCCCC3)ccn2)c(=O)c1=O`, the efficacy is -32.1%.
